From PubChem BioAssay
In the library only some 5.4% were active in any assay of this set; here they are far more common.
JMJD2C inh – blocks human GASC-1 demethylase activity. 330,000 compounds, 0.069% hits. GST-JMJD2C(1-420) H3K9me3 demethylation, DELFIA europium. inhibition, % at 2.35 µM. Q9H3R0;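 active = more than half of a compound's replicate wells show inhibition beyond 50%, single wells judged on their own value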;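 note: signal counts dimethyl H3K9 product captured on neutravidin plate; 0% = median of DMSO wells and 100% = 0.3 times that DMSO median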
Target sequence (Q9H3R0 1-420 limits assumed): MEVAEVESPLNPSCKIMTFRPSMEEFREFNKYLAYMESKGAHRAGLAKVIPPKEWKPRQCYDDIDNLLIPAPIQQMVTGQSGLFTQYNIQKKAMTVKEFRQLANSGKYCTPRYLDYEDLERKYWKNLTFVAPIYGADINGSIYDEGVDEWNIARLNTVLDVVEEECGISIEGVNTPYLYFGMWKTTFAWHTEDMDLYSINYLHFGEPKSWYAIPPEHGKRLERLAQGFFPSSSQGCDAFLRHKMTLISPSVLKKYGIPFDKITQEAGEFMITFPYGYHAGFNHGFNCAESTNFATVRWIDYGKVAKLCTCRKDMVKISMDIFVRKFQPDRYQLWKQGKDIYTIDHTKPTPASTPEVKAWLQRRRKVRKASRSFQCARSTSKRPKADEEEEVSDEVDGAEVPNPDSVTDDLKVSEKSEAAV
ALR H2O2 inh – human ALR oxidase inhibition via reduced H2O2 | AID 485317 | P55789 | 290,000 compounds, 3.8% hits | purified ALR, DTT oxidation, H2O2 HRP-luminol luminescence | inhibition, % (no concentration beside the values);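 active = mean replicate inhibition above about 79%, with every replicate also reaching it, limit read from the data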
PfM18AAP inh – PfM18AAP enzyme inhibition | recombinant PfM18AAP, H-Glu-NHMec fluorogenic cleavage | inhibition, % at 7.35 µM | 290,000 compounds, 1.2% hits | AID 1822;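 active = inhibition above the campaign mean inhibition over all tested compounds plus 3 SD, cut at about 28% in these data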;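 note: 0% = plate median of test compound wells and 100% = 2 mM ZnCl2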
SMARCA2 activ – increases SMARCA2 function in MMTV reporter cells; MG213 cells, MMTV-luciferase reporter, dexamethasone, overnight; activation, % at 9.1 µM; 370,000 compounds, 1% hits; AID 652017; in the data active = activation above about 7.8%;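 note: 0% = vehicle wells and 100% = reference activator wells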
Granule exo inh – blocks lytic granule exocytosis. TALL-104 LAMP-1 surface exposure, flow cytometry; cells stimulated with thapsigargin and PMA. 360,000 compounds, 0.66% hits. inhibition, % at 10 µM. AID 651702;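 active = inhibition above about 55%, limit read from the data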
beta cell repl – inducers of beta-cell replication in MIN6 cells; MIN6 cells proliferation, ATPlite luminescence, 48 h; cells starved in 0.2% serum; 100% = growth in 10% serum; proliferation, % at 10 µM; 330,000 compounds, 0.29% hits; AID 2380;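 active = compounds whose signal lies at least 3.5 SD above the mean of all wells on their plate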;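 note: 0% = DMSO-treated cells in low-serum medium and 100% = 10% serum control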
* hit, by the source's call.

COC(=O)[C@]12C[C@H](CC(=O)N3CCCC3)C(=O)N(CCC3=CCCCC3)C1=C[C@H](COCc1ccccc1)O[C@@H]2C was read as SMARCA2 activ 0.
For C=CCNC(=O)c1onc(CSc2cc(C)cc(C)c2)c1C(=O)O the results were JMJD2C inh 4, ALR H2O2 inh 1, PfM18AAP inh 2, SMARCA2 activ 2, Granule exo inh -3 and beta cell repl -3.
Screening NC(=O)COc1ccc(Nc2nnc(-c3ccc(O)cc3)c3ccccc23)cc1 returned JMJD2C inh -10, ALR H2O2 inh 99*, PfM18AAP inh 4, SMARCA2 activ 4, Granule exo inh -3 and beta cell repl 1.
For O=c1oc2ccccc2cc1-c1ccc(O)cc1O the results were JMJD2C inh -2, ALR H2O2 inh 99*, PfM18AAP inh 5, SMARCA2 activ 0, Granule exo inh -6 and beta cell repl 4.
`Cc1ccc(CNC[C@@]23CO[C@H](c4ccc(Cl)cc4)N2[C@@H](c2ccc(Cl)cc2)SC3)o1` gave SMARCA2 activ 1.
Screening O=C1C(Nc2ccc(O)cc2)=C/C(=N/S(=O)(=O)c2cccs2)c2ccccc21 returned JMJD2C inh -6, PfM18AAP inh 4, SMARCA2 activ -13 and Granule exo inh 57*.
For Cc1cc(C)n2nc(SCC(=O)Nc3ccc(F)cc3)nc2n1 the results were JMJD2C inh 3, ALR H2O2 inh -3, PfM18AAP inh -2, SMARCA2 activ -1, Granule exo inh 5 and beta cell repl -2.
Screening CC(C)CNc1cccc2c1S(=O)(=O)N[C@@H](Cc1ccccc1)CO2 returned SMARCA2 activ -3.
For Oc1ccc(-c2nc3ccccc3s2)cc1 the results were JMJD2C inh 12, ALR H2O2 inh 90*, PfM18AAP inh -8, SMARCA2 activ 4, Granule exo inh 2 and beta cell repl -5.
Screening Cc1cc(CNC(=O)Nc2ccc3c(c2)OCO3)nn1C returned JMJD2C inh -8, ALR H2O2 inh -2, PfM18AAP inh 4, SMARCA2 activ 1, Granule exo inh -2 and beta cell repl 2.
For Nn1c(SCc2cccc3ccccc23)nnc1-c1cc(-c2ccc(F)cc2)n[nH]1 the results were SMARCA2 activ -9.
For COC(=O)c1c(NC(=O)CCC(=O)O)sc2c1CCCCC2 the results were JMJD2C inh -4, PfM18AAP inh 9, SMARCA2 activ 1, Granule exo inh 0 and beta cell repl 0.
`Cn1c(NCc2cccc(Br)c2)nc2ccccc21` gave JMJD2C inh -5, ALR H2O2 inh 93*, PfM18AAP inh -7, SMARCA2 activ 2, Granule exo inh 2 and beta cell repl -3.
For CCOC(=O)c1cccc(NC(=O)CN(C)S(=O)(=O)c2ccc(F)cc2)c1 the results were SMARCA2 activ 0.
`COCc1cc(N2CCN(C(=O)OC(C)(C)C)C[C@@H]2C)ccc1Br` gave SMARCA2 activ -3.
For O=C(O)[C@H](Cc1ccccc1)NC(=O)[C@H]1O[C@@H](n2ccc(=O)[nH]c2=O)[C@H](O)[C@@H]1O the results were SMARCA2 activ 2.
For COC(=O)C1CN(Cc2ccc(OC)cc2)CCS(=O)(=O)N1Cc1cn(Cc2ccc(F)cc2)nn1 (configuration not stated) the results were SMARCA2 activ -1.
Screening COc1ccc(C(=O)O/N=C(\C)c2cnccn2)cc1 returned JMJD2C inh 57*, ALR H2O2 inh 5, PfM18AAP inh -6, SMARCA2 activ 6, Granule exo inh -2 and beta cell repl 0.
Screening CCCC[C@H]1C2CC(OC(=O)NCCCC(=O)OCC)C(C2)[C@H]2CCCCN21 (some centres not stated) returned SMARCA2 activ -2.
Screening CCCS(=O)(=O)N1CCCC(C(=O)NCCN(CC)CC)C1 (configuration not stated) returned JMJD2C inh -11, ALR H2O2 inh -1, PfM18AAP inh 7, SMARCA2 activ -1, Granule exo inh 2 and beta cell repl -3.
For O=C(O)/C=C/C(=O)Nc1ccc2c(c1)C(=O)c1ccccc1C2=O the results were JMJD2C inh 3, ALR H2O2 inh 97*, PfM18AAP inh 7, SMARCA2 activ 5, Granule exo inh 4 and beta cell repl -1.
Screening COc1ccccc1N1CCN(CCCn2c(=S)[nH]c3ccccc3c2=O)CC1 returned JMJD2C inh 31, ALR H2O2 inh 97*, PfM18AAP inh -10, SMARCA2 activ 2, Granule exo inh -4 and beta cell repl -3.
`COc1ccccc1CNC(=O)CS(=O)Cc1nc(-c2ccc(OC)c(OC)c2)oc1C` (configuration not stated) gave JMJD2C inh 9, ALR H2O2 inh 99*, PfM18AAP inh 3, SMARCA2 activ -4, Granule exo inh 4 and beta cell repl 4.
Screening Cn1c(CSCc2ccc(F)cc2)n[nH]c1=S returned JMJD2C inh 2, ALR H2O2 inh 7, PfM18AAP inh 14, SMARCA2 activ -1, Granule exo inh -14 and beta cell repl 1.
Screening O=[N+]([O-])c1ccc(N/N=C2\CC3CC=CC23)c([N+](=O)[O-])c1 (configuration not stated) returned JMJD2C inh 1, ALR H2O2 inh -9, PfM18AAP inh -5, SMARCA2 activ -3, Granule exo inh -2 and beta cell repl -7.
CC1=CC(Cc2ccccc2)N(C)C(C(N)=O)C1 (configuration not stated) was read as Granule exo inh 3.
For Cc1nc2ccc(-c3nc4cc(N)ccc4o3)cc2[nH]1 the results were JMJD2C inh 10, ALR H2O2 inh 98*, PfM18AAP inh -2, SMARCA2 activ 0, Granule exo inh -2 and beta cell repl -6.
`O=c1oc2c(O)c(O)cc3c(=O)oc4c(O)c(O)cc1c4c23` gave ALR H2O2 inh 30, PfM18AAP inh 29* and Granule exo inh 10.
`Fc1cccc(Cc2noc(CN3CCSCC3)n2)c1` gave JMJD2C inh 1, ALR H2O2 inh -2, PfM18AAP inh -11, SMARCA2 activ 0, Granule exo inh -2 and beta cell repl 1.
C/C(=N\NC(=O)CCCNc1cccc(C)c1)c1ccncc1 was read as JMJD2C inh -53, ALR H2O2 inh 93*, PfM18AAP inh 9, SMARCA2 activ 4, Granule exo inh 1 and beta cell repl 1.
Cn1c(CSCc2ccc(Cl)cc2)n[nH]c1=S was read as JMJD2C inh 9, ALR H2O2 inh 94*, PfM18AAP inh 7, SMARCA2 activ -6, Granule exo inh -7 and beta cell repl 1.
